We go through nine molecules from PubChem BioAssay.

The nature of test [1]: resazurin metabolic signal in HepG2 cells – cell-based, resazurin fluorescence, 24 h, PK04 Diversity Set, profiling panel (AID 1172). The conditions noted are these: HepG2 viability, higher = more signal. Background: Resazurin is reduced to fluorescent resorufin, in cell work by metabolically active cells.
Test [2] in a line: budding yeast growth changes without added modifier – OD600, strain BY4716, 24 h, basal condition, primary screen (AID 1173). The following applies: S. cerevisiae BY4716 growth, OD600, 24 h; higher = more signal, called active from +8 up or from −8 down.
Test [3] is described as follows: viability profiling in MM1S myeloma cells – cell-based, resazurin fluorescence, basal, 24 h, PK04 Diversity Set, profiling panel (AID 1174).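 Note: MM1S multiple myeloma cell line.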 The following applies: higher = more signal, called active from +8 up or from −8 down.
The target in test [4] is Dihydroorotate dehydrogenase (quinone), mitochondrial (Plasmodium falciparum (isolate 3D7)) (UniProt Q08210). Kind of test: inhibition of P. falciparum DHODH – biochemical, C-terminal His tag, absorbance 600 nm, primary screen (AID 1175).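 Note: recombinant parasite enzyme with a five histidine tag at its C terminus.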 The conditions noted are these: PfDHODH enzyme, DCIP absorbance 600 nm; higher = more signal, called active from +8 up or from −8 down.
Sequence of Dihydroorotate dehydrogenase (quinone), mitochondrial (Plasmodium falciparum (isolate 3D7)) (Q08210 whole entry, looked up): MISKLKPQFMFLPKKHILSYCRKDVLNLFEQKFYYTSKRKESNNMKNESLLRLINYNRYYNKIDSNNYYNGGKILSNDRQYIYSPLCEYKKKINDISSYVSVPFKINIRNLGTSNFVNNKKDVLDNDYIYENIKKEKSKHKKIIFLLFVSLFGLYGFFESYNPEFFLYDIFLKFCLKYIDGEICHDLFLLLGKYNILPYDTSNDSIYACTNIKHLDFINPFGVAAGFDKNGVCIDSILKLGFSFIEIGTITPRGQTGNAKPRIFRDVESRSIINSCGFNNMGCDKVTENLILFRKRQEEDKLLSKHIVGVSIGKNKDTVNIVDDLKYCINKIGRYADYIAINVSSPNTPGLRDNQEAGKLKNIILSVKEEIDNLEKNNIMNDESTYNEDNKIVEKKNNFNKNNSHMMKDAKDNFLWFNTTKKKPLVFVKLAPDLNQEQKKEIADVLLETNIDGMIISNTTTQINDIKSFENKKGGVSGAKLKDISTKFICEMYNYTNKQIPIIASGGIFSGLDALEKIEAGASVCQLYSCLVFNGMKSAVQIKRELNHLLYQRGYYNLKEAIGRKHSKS
Test [5] in a line: inhibition of PAO1 biofilm formation – strain PAO1, LB-PBS medium, absorbance 600 nm, primary screen (AID 1176). The following applies: P. aeruginosa PAO1 growth/biofilm, A600, 12 h; higher = more signal.
Test [6] is described as follows: growth modulation of vineyard yeast isolate – strain RM11-1a, OD600, basal, 24 h, primary screen (AID 1177).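 Note: cultures grown under basal conditions with no added stressor.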 The following applies: S. cerevisiae RM11-1a growth, OD600, 24 h; higher = more signal, called active from +8 up or from −8 down.
Test [7] can be described thus: growth of efflux-deficient E. coli DRC39 – strain DRC39, OD650, 24 h, E. coli filamentation inducers, primary screen (AID 1178).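 Note: growth measured as culture turbidity by optical density at 650 nm.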 The conditions noted are these: E. coli DRC39 acrAB, higher = more signal, called active from +8 up or from −8 down.
Test [8] can be described thus: growth of efflux-deficient E. coli DRC39 – strain DRC39, OD650, 48 h, E. coli filamentation inducers, primary screen (AID 1179).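 Note: screen aims at cell division blockers that make cells filament.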 The conditions noted are these: E. coli DRC39 delta-acrAB growth, higher = more signal, called active from +8 up or from −8 down.
Test [9] is described as follows: viability profiling in RPMI8226 myeloma cells – cell-based, resazurin fluorescence, basal, 24 h, PK04 Diversity Set, profiling panel (AID 1180).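 Note: RPMI8826 multiple myeloma cell line at 5000 cells per well.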 The following applies: higher = more signal.
The target of test [10] is E3 ubiquitin-protein ligase XIAP (Homo sapiens) (UniProt P98170). Kind of test: small molecules binding XIAP protein – biophysical, small-molecule microarray, fluorescence 635 nm, primary screen (AID 1181).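 Note: score merges 667 nm emission and signal to noise over triplicate slides.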 The following applies: higher = more signal.
Sequence of E3 ubiquitin-protein ligase XIAP (Homo sapiens) (P98170 whole entry, looked up, the tested form may be a part): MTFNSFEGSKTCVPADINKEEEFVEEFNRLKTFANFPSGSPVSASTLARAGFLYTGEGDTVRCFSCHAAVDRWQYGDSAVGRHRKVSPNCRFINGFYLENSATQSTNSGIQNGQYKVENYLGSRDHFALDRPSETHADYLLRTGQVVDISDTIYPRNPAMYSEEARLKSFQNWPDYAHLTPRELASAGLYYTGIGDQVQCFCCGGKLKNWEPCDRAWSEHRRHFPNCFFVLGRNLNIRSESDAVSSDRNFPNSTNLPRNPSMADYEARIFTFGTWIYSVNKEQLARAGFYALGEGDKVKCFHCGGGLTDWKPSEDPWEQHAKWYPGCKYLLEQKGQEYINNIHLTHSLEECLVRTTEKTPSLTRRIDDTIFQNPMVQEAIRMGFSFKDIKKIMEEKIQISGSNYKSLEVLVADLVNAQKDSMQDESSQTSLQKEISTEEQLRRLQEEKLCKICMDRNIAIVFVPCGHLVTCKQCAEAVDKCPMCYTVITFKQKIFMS
In test [11] the test system is XIP peptide (Xip251-270) binding. Kind of test: XIP fragment 251-270 binding compounds – biochemical, small-molecule microarray, fluorescence 635/667 nm, 0.1 µg/mL protein, primary screen (AID 1182). The following applies: fluorescent protein binding, 635 nm, higher = more signal, called active from +8 up or from −8 down.
Test [12] concerns XIP peptide (Xip251-270). Kind of test: compounds binding XIP fragment 251-270 – biochemical, small-molecule microarray, fluorescence 635/667 nm, 0.5 µg/mL protein, primary screen (AID 1183). The following applies: fluorescence 635 nm, higher = more signal.
Test [13] in a line: blood-stage malaria parasite viability loss – strain 3D7, DAPI fluorescence, 100 nL, primary screen (AID 1184).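 Note: parasites grown inside human red blood cells in medium with human serum.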 The following applies: P. falciparum 3D7 growth, 3 d, higher = more signal.
For test [14], the target named is Homeobox protein Hox-A13 (Mus musculus) (UniProt Q62424). Kind of test: disruptors of Hoxa13 oligonucleotide interaction – biochemical, fluorescence polarization, labeled oligonucleotide, primary screen (AID 1185). The conditions noted are these: Hoxa13:DNA binding, 15 min, higher = more signal, called active from +8 up or from −8 down.
Sequence of Homeobox protein Hox-A13 (Mus musculus) (Q62424 whole entry, looked up): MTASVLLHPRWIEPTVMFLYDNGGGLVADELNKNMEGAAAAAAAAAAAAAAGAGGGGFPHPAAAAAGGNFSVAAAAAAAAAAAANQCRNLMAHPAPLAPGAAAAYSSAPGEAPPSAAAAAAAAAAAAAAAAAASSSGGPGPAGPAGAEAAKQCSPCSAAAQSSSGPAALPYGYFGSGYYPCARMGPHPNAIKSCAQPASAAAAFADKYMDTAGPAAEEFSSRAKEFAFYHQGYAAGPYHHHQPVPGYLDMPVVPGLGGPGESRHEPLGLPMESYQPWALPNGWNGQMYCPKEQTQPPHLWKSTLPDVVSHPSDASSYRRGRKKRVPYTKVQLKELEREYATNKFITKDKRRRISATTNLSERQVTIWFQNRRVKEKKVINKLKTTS
Test [15] in a line: blockers of DNA damage checkpoint Chk1 activation – imaging, HeLa, hydroxyurea, phospho-Chk1 antibody, percent positive cells, primary screen (AID 1186). The following applies: hydroxyurea-induced phospho-Chk1 immunofluorescence imaging, higher = more signal.
A short description of test [16]: blockers of DNA damage checkpoint Chk1 activation – imaging, HeLa, hydroxyurea, phospho-Chk1 nuclear intensity, primary screen (AID 1187). The following applies: hydroxyurea-induced phospho-Chk1 immunofluorescence imaging, higher = more signal.

Activity calls are given as the source filed them. Unless noted, the rule behind the calls is not given here.

In the case of `COCCOC(=O)N1C(=O)[C@@]2(c3cc(C#Cc4ccc(OC)cc4)ccc31)[C@H](C(=O)N1CCCCCCC1)[C@H]1C(=O)O[C@H](c3ccccc3)[C@H](c3ccccc3)N1[C@@H]2c1ccc(O)cc1`, the z-score is 0.808 in test [1]; -0.404 (inactive) in test [2]; 0.0013 (inactive) in test [3]; 0.721 (inactive) in test [5]; 0.868 (inactive) in [6]; -0.919 (inactive) in test [7]. For the same molecule, the z-score in test [8] was -1.22 (inactive); in test [9], -0.206; in [13], -2.31; in [14] it was 2.16 (inactive); in test [15] it was -0.29 (inactive); in test [16] it was -0.537 (inactive). Further, the composite z-score in [4] is -0.458 (inactive); in test [10], -0.0501; in test [11] it was 1.73 (inactive); in test [12] it was 0.669.

In the case of `O=C1O[C@@H](c2ccccc2)[C@@H](c2ccccc2)N2[C@@H](c3ccc(O)cc3)[C@]3(C(=O)Nc4ccc(C#CC5=CCCCC5)cc43)[C@@H](C(=O)N3CCN(c4ncccn4)CC3)[C@H]12`, the z-score in test [1] was 1.48; in test [2], -0.066 (inactive); in [3], -0.0922 (inactive); in test [5], -0.0478 (inactive); in test [6], 0.207 (inactive); in test [7] it was -0.289 (inactive). Moreover, the z-score in [8] is -0.348 (inactive); in [9], -0.385; in test [13], -1.97; in test [14], 0.676 (inactive); in test [15] it was -0.0981 (inactive); in [16], -0.0223 (inactive). Besides, the composite z-score is -0.824 (inactive) in test [4], 0.118 in [10], -0.168 (inactive) in test [11] and 0.657 in test [12].

Turning to `COCCCNC(=O)[C@]1(CCC(=O)OC(C)(C)C)N=C(c2ccc(OCCCO)cc2)O[C@@H]1c1ccccc1`, the z-score in [1] is -0.402; in test [2] it was 0.397 (inactive); in [3], -0.121 (inactive); in test [5], 0.413 (inactive); in test [6], 0.0279 (inactive); in test [7] it was -0.286 (inactive). In addition, the z-score is -0.0848 (inactive) in test [8]; -0.354 in test [9]; 0.83 in test [13]; -6.02 (inactive) in [14]; -0.289 (inactive) in test [15]; -0.288 (inactive) in test [16]. Moreover, the composite z-score in [4] was 0.152 (inactive); in test [10], 0.081; in test [11], 0.538 (inactive); in [12] it was 0.817.

As for `CCOC(=O)C[C@H]1[C@H](OC(=O)c2ccc(-c3ccccc3)cc2)[C@@H](NC(=O)c2ccc3ccccc3c2)c2cc(OCCCO)ccc2N1C(=O)c1ccc2ccccc2n1`, the z-score in test [1] was -0.138; in test [2], -0.158 (inactive); in [3] it was 0.175 (inactive); in [5], 0.927 (inactive); in test [6], -0.736 (inactive); in test [7], -0.936 (inactive). The z-score in test [8] was -0.808 (inactive); in test [9] it was -0.152; in [13], 0.563; in [14], -1.16 (inactive); in [15], -0.361 (inactive); in [16] it was -0.561 (inactive). The composite z-score in test [4] is -0.746 (inactive); in test [10], -0.394; in test [11], 0.0454 (inactive); in test [12], 0.338.

`COC1(C)CN(Cc2ccccc2Br)[C@H](/C=C/c2ccccc2)[C@H](Cc2ccccc2)O1` (some centres undefined): the z-score in test [1] was 1.1; in test [2], -0.138 (inactive); in [3], 0.832 (inactive); in [5], 0.331 (inactive); in test [6], 0.44 (inactive); in test [7], 0.531 (inactive). Besides, the z-score was 0.523 (inactive) in test [8]; 1.2 in test [9]; 0.502 in [13]; 0.471 (inactive) in test [14]; -1.6 (inactive) in [15]; -2.34 (inactive) in test [16]. For the same molecule, the composite z-score was -0.167 (inactive) in [4], -0.102 in test [10], -0.181 (inactive) in test [11] and -0.13 in test [12].

On to `COc1ccc(C(O)C2C=CC3C(=O)N(c4ccccc4)C(=O)C3N2Nc2ccc(C#N)cc2)c2ccccc12` (centres undefined), for which the z-score in [1] is -1.47; in [2], -1.74 (inactive); in test [3] it was -0.293 (inactive); in test [5] it was 1.55 (inactive); in test [6], -0.993 (inactive); in [7], -0.483 (inactive). Moreover, the z-score is 0.161 (inactive) in test [8]; -0.55 in test [9]; -0.683 in test [13]; 0.744 (inactive) in test [14]; -0.294 (inactive) in [15]; -0.468 (inactive) in [16]. The composite z-score is 0.397 (inactive) in [4], 0.39 in [10], 1.41 (inactive) in test [11] and 0.728 in test [12].

In the case of `C=CCN1C(=O)[C@@]2(O[C@@H](CCn3cc([C@H](O)c4ccccc4)nn3)[C@H]([Si](C)(C)c3ccc(OC)cc3)[C@H]2C)c2ccccc21`, the z-score was -0.986 in test [1]; 0.117 (inactive) in [2]; -1.83 (inactive) in test [3]; 0.626 (inactive) in test [5]; 0.93 (inactive) in test [6]; -0.599 (inactive) in test [7]. For the same molecule, the z-score in test [8] was -0.857 (inactive); in test [9] it was -1.97; in [13], -0.99; in [14], -5.69 (inactive); in test [15], -0.763 (inactive); in test [16], -1.51 (inactive). Moreover, the composite z-score in [4] was -0.198 (inactive); in test [10], 0.144; in [11], -0.0466 (inactive); in test [12], 0.857.

Turning to `CCOc1cc(C(O)C2C=CC3C(=O)N(C)C(=O)C3N2N2CCCCC2)ccc1O` (centres undefined), the z-score is -1.1 in test [1]; 1.62 (inactive) in [2]; -0.791 (inactive) in [3]; 0.614 (inactive) in [5]; 2.07 (inactive) in test [6]; -0.637 (inactive) in test [7]. Besides, the z-score was -0.8 (inactive) in [8]; -0.698 in [9]; -0.144 in [13]; -5.25 (inactive) in [14]; -0.595 (inactive) in test [15]; -0.839 (inactive) in [16]. For the same molecule, the composite z-score in test [4] was 0.66 (inactive); in test [10], 0.179; in test [11], 0.169 (inactive); in [12], 0.333.

As to `COc1ccc([Si](C)(C)[C@@H]2[C@@H](CC(=O)N3CCC[C@H]3CO)O[C@]3(C(=O)N(Cc4ccc(N5C(=O)c6cccc7cccc5c67)cc4)c4ccccc43)[C@H]2C)cc1`, the z-score in [1] is -2.57; in test [2] it was 0.165 (inactive); in test [3], -2.82 (inactive); in test [5] it was -0.012 (inactive); in [6], 1.36 (inactive); in test [7], 0.3 (inactive). The z-score was -0.138 (inactive) in test [8]; -4.75 in test [9]; -2.09 in test [13]; -3.19 (inactive) in [14]; 0.48 (inactive) in [15]; 0.451 (inactive) in test [16]. Further, the composite z-score in test [4] was -0.0108 (inactive); in test [10] it was -0.0386; in test [11] it was 0.353 (inactive); in test [12], 0.792.
